GPR151 activ – activates the human receptor GPR151. PathHunter beta-arrestin GPR151 cells, luminescence. AID 1508602. 1% of 650,000 active. activation, % at 11.2 µM; in the data active = activation above about 4.9%;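 also: 0% = median of compound wells and 100% = cells with positive control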
MITF primary – blocks human microphthalmia-associated transcription factor; O75030; AID 1259374; inhibition, % at 2.6 µM; 0.91% of 650,000 active; AlphaScreen MITF homodimerization, bead proximity signal; in the data active = inhibition above about 50%;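 also: 0% = vehicle wells with protein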
TEAD-YAP inh – TEAD-YAP interaction inhibition. 1.4% of 640,000 active. AID 1259422. HEK-TIYL cells, TEAD-Gal4/YAP UAS-luciferase luminescence. inhibition, % at 9.12 µM; in the data active = inhibition above about 32%;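 also: 0% = median of test compound wells and 100% = reference inhibitor wells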
FBW7 activator – activators of human E3 ligase FBW7. normalized activity (activation), % at 26.1 µM. AlphaScreen FBW7–phospho-cyclin E peptide binding, activator screen. Q969H0. 0.13% of 650,000 active; in the data active = normalized activity above about 1.9%;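 also: purified mutant Fbw7 with reduced substrate affinity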
Target sequence (Q969H0 whole entry, looked up): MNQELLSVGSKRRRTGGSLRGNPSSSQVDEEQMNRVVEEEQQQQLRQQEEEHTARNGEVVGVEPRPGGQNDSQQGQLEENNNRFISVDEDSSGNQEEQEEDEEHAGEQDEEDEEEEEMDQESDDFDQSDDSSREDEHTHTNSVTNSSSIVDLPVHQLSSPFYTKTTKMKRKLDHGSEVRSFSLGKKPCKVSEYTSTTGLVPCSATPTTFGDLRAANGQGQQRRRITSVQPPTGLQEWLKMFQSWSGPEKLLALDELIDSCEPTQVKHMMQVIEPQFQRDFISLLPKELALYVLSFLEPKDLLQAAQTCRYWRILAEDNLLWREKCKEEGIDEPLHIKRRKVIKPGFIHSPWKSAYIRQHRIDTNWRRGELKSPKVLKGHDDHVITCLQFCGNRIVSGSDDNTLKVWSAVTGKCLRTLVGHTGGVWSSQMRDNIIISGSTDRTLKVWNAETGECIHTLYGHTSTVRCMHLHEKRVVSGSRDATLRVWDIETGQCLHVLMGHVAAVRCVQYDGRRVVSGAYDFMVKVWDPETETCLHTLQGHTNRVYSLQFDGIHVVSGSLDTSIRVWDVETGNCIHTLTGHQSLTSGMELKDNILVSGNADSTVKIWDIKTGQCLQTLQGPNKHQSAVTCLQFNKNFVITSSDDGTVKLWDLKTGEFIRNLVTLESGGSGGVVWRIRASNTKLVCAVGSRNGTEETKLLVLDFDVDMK
MITF inh conf – confirmation of human MITF inhibitors | AlphaScreen MITF homodimerization, biotin/His-MITF beads | AID 1259372 | 16% of 4,700 active | shares compounds with MITF primary | inhibition, % at 2.6 µM;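 active = inhibition above a cutoff derived from the DMSO control wells, cut at about 28% in these data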;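 also: 0% = MITF dimer wells with DMSO only; inhibitors lower the bead chemiluminescence by keeping MITF from dimerizing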
AS interf DR – counter-screen: compounds optically interfering with AlphaScreen | shares compounds with MITF primary | AlphaScreen optical interference counterscreen, cell-free | IC50, µM | 6% of 480 active; call rule not given here
AS interf ctr – AlphaScreen optical interference, counter-screen; shares compounds with MITF primary; LysRS AlphaScreen counterscreen, signal interference, triplicate; inhibition, % at 2.6 µM; 7.6% of 4,700 active;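 active = inhibition above a cutoff derived from the DMSO control wells, cut at about 30% in these data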
* hit, by the source's call; / = no result given. Compounds with a hit are over-represented: about 3.4% of the library has one in this group of screens.

SMILES	GPR151 activ	MITF primary	TEAD-YAP inh	FBW7 activator	MITF inh conf	AS interf ctr	others
Cc1ccc(NC(=O)c2sc3ncn(CC(=O)N4CCCCC4C)c(=O)c3c2C)cc1F (stereo unspecified)	0	24	7	0	/	/
COc1ccc(-n2nc3c(c2NC(=O)c2cccc(F)c2)CS(=O)(=O)C3)cc1	0	-4	-1	0	/	/
O=C(CCC1CCCCC1)Nc1nc2ccccc2s1	1	92*	-32	0	7	11
COC(=O)CN(CCN(CC(=O)O)CC(=O)OC)CC(=O)O	0	55*	-12	1	41*	-27
O=[N+]([O-])c1ccc(O)c2ncccc12	0	73*	6	0	83*	101*
c1ccc(CN2CCC(N3CCN(Cc4cccnc4)CC3)CC2)cc1	1	35	3	1	/	/
O=S(=O)(c1cccc2cnccc12)N1CCCN(S(=O)(=O)c2cccc3cnccc23)CC1	-1	-4	-1	0	/	/
CN1CCN(CCCOc2ccccc2C=O)CC1	-1	65*	-2	1	6	17
CCN1CCN(CCCCOc2cccc(C(C)=O)c2)CC1	1	59*	-7	0	10	18
O=C(COc1ccc(Br)cc1)NCc1nc(-c2ccc(Cl)cc2)no1	0	56*	-6	0	-17	-6
CCN1CCN(CCOc2cccc(Cl)c2Cl)CC1	2	72*	-2	0	8	14
O/C(=C\c1nc2ccccc2nc1/C=C(\O)c1ccccc1)c1ccccc1	-1	8	-30	0	/	/
Cc1ccc(Cn2c(C)c3cnn(CC(=O)NC(C)c4ccccc4)c(=O)c3c2C)cc1 (stereo unspecified)	1	5	-1	0	/	/
CCN1CCN(CCOc2ccc(C)cc2C)CC1	0	78*	4	0	-6	-2
COc1cccc(COC(=O)Nc2ccc(-c3cn[nH]c3)cc2N(C)CCN(C)C)c1	-1	68*	-16	1	73*	11	AS interf DR=>6.5
Cc1ccnc(SCc2cc(=O)c(OC(=O)c3ccc(C)c(C)c3)co2)n1	4	-7	0	0	/	/
CC1=CC(=O)N(CCC#N)c2ccccc2N1	2	-10	-8	0	/	/
O=C(c1cc(COc2ccc3ncccc3c2)on1)N1CCCC(O)C1 (stereo unspecified)	0	5	10	0	/	/
CC(C)C[C@H]1NC(=O)[C@H]2CN(C(=O)NC3CCCCC3)CCN2C1=O	-1	74*	12	0	41*	-7	AS interf DR=>6.5
Clc1ccc(-c2csc3ncnc(NCCCN4CCOCC4)c23)cc1	1	96*	-2	0	-14	-5
CC1=CC(C)(C)N(S(=O)(=O)c2ccc(C)cc2)c2ccc(Cl)cc21	0	-6	27	0	/	/
CCn1c(SCC(=O)Nc2nccs2)nnc1-c1ccccc1O	1	2	-6	0	/	/
CCN(CC)CCOC(=O)c1ccc(NC(=O)c2c(O)c3ccccc3[nH]c2=O)cc1	0	-16	6	0	/	/
c1ccc(-c2cc(NCCCn3ccnc3)nc(-c3cccnc3)n2)cc1	1	53*	15	-1	24	39*
CC1=C/C(=N\N=C2\NC(=O)C(CC(=O)Nc3ccc(C(=O)O)cc3)S2)CC(C)(C)C1 (stereo unspecified)	-2	68*	-2	0	72*	13	AS interf DR=>6.5
SMILES	GPR151 activ	MITF primary	TEAD-YAP inh	FBW7 activator	MITF inh conf	AS interf ctr	others
COc1ccc2c(c1)CC(c1nc3ccc(-c4ccnc(N)c4)cc3[nH]1)CO2 (stereo unspecified)	0	22	21	0	/	/
C(=N\Nc1nnnn1-c1cccc2ccccc12)/c1ccc(OCc2ccccn2)cc1	0	69*	14	0	-2	9
CCC(CC)NC(=O)COC(=O)c1cccc(S(N)(=O)=O)c1	1	16	4	0	/	/
Fc1ccc(C2CCN(Cc3cccnc3)CC2)cc1	0	53*	-2	0	4	9
COc1ccccc1-c1nc(C)c(-c2ccc(SCC(=O)N3CCCCCC3)nn2)s1	1	-6	1	0	/	/
O=C(O)CCC(NCc1ccco1)C(=O)O (stereo unspecified)	0	62*	8	0	56*	9	AS interf DR=>6.8
CCOC(=O)N1CCC(NC(=O)Cn2ncc3ccc(C)cc32)CC1	-1	-1	-5	0	/	/
CCOC(=O)COc1ccc2c(=O)c(Oc3ccccc3Cl)coc2c1	-1	0	-8	0	/	/

Assay outcomes: PubChem, The Scripps Research Institute Molecular Screening Center
